Screening data (PubChem BioAssay)
TTR transcr act – TTR transcription activation, primary screen; 92,000 tested, 1.3% active; activation, % at 16.7 µM; AID 1117267; SH-SY5Y TTR promoter Gaussia luciferase, luminescence; 100% = recombinant luciferase protein wells;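 active means activation above the mean of all tested compounds plus 3 SD, cut at about 9.5% in these data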;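 further: cells exposed to compounds for one day before reading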
HuH7 TTR inh – counter-screen for TTR activators: TTR transcription inhibitors in HuH7 cells. 1,100 tested, 4% active. HuH7 TTR promoter-Gaussia luciferase reporter, luminescence. inhibition, % at 16.7 µM. shares compounds with TTR transcr act;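 active means average inhibition above the solvent-only control wells' mean plus 3 SD, cut at about 15% in these data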;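 further: inhibitors lower well luminescence so higher value means more inhibition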
TTR up confirm – confirmation of human transthyretin transcription activators | shares compounds with TTR transcr act | SHSY5Y TTR promoter Gaussia luciferase, luminescence; 100% = purified Lucia enzyme wells, no cells | activation, % at 16.7 µM | 1,100 tested, under 10 active | AID 1117280;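 active means mean activation above a set limit taken from the earlier primary screen, cut at about 11% in these data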
Each line names hits and unclear results; the compound was inactive in the other large screens (follow-up assays come after a bar, where shown). This excerpt belongs to a sample that is enriched for hits.

O=C(NNc1cc(N2CCOCC2)nc(N2CCOCC2)n1)c1ccc(Cl)c(Cl)c1	none
O=C1NC(=S)NC1(c1ccccc1)c1ccccc1	none
COc1ccc(CNC(=O)OC2CC3CC2[C@H]2CCCCN2C3)cc1 (stereo not given in full)	none
CC[C@]12c3[nH]c4cc(-c5ccco5)ccc4c3CCN1C(=O)[C@@H](CC(=O)NCc1ccc(OC)c(OC)c1)C[C@@H]2C(=O)N1CCN(C(=O)C2CC2)CC1	TTR transcr act 10 | HuH7 TTR inh inactive | TTR up confirm inactive
CCN(CC)S(=O)(=O)c1ccc(Cc2ncc(C(F)(F)F)cc2Cl)s1	TTR transcr act 9.9 | HuH7 TTR inh inactive | TTR up confirm inactive
CC1CCc2nc3ccccc3c(C(=O)OCC(=O)N(C)C3CCS(=O)(=O)C3)c2C1 (stereo not given)	none
N#Cc1ccc(Cn2ccc3ccc(-c4ccc5ccn(Cc6ccccc6)c5c4)cc32)cc1	none
CCCNC(=O)COCc1cc(-c2ccc3c(c2)OCO3)on1	none
O=C1C2CCCCN2C(=O)N1CCCCN1CCN(c2cccc(C(F)(F)F)c2)CC1 (stereo not given)	none
CSCCC(NS(=O)(=O)c1ccc(C)cc1)C(=O)NCC(C)(C)N1CCOCC1 (stereo not given)	none
O=C(Nc1ccccc1)N(CCc1nc2ccccc2[nH]1)C1CCCC1	none
O=C(NCCN1CCOCC1)c1c[nH]c2ccc(S(=O)(=O)N3CCOCC3)cc2c1=O	none
O=C(CN(C(=O)OCC1c2ccccc2-c2ccccc21)[C@@H](Cc1ccccc1)C(=O)O)OCc1ccc(C(=O)NCc2ccccc2)cc1	TTR transcr act 12 | HuH7 TTR inh inactive | TTR up confirm inactive
O=C(NC(=S)Nc1ccc2ncccc2c1)c1ccccc1	none
COCC(=O)N(C)c1nnc(-c2cnc(C)cn2)s1	TTR transcr act 9.7 | HuH7 TTR inh inactive | TTR up confirm inactive
CCOc1cccc(CNc2ccc(O)cc2)c1OCc1ccc(Cl)cc1Cl	none
COc1ccc(/C=N/n2c(-c3n[nH]c4c3CCC4)n[nH]c2=S)c(OC)c1OC	none
CSc1ncnc2c1ncn2CCCN1CCN(c2ncccn2)CC1	none
O=C(NCC1CCCO1)c1ccc2c(=O)n(-c3ccc(F)cc3)c(=S)[nH]c2c1 (stereo not given)	TTR transcr act 12 | HuH7 TTR inh inactive | TTR up confirm inactive
O=C(NC1CCCCC1)C1c2ccccc2OCC(=O)N1Cc1ccco1 (stereo not given)	none
CC(C)N1CCCCC(NC(=O)c2ccc(Br)cc2)C1=O (stereo not given)	none
CC(NC(=O)CNC(=O)c1sc2ccccc2c1Cl)c1ccc(S(N)(=O)=O)cc1 (stereo not given)	none
CC(=O)c1cccc(NC(=O)c2cnn3c(C)cc(C)nc23)c1	none
CSc1ccc(S(=O)(=O)N2CCC(C(=O)NC3CC3)CC2)cc1	TTR transcr act 18 | HuH7 TTR inh inactive | TTR up confirm inactive
COc1cccc(C(c2nnnn2C2CCCC2)N2CCN(C/C=C/c3ccccc3)CC2)c1OC (stereo not given)	none
N#Cc1cccc(NC(=O)CC2CCCC2)c1	none
COc1ccc(CNC(=O)COc2ccc(S(=O)(=O)N3CCOCC3)cc2C)cc1	none
C[C@H](CO)N1C[C@H](C)[C@@H](CN(C)Cc2ccncc2)OCc2cnnn2CCCC1=O	none
C=C(Br)CN1[C@@H](Cc2ccccc2)[C@H](O)[C@@]23C=C[C@@H](C[C@@H]2S1(=O)=O)O3	none
CCC(=O)Nc1cccc(-c2csc(-c3ccccc3)n2)c1	none
CCOC(=O)[C@]12CCCC=C1N(CCCOC)C(=O)[C@@H]2CC(=O)N1CCC(c2ccccc2)CC1	none
Cc1ccc(C(=O)CCC(=O)NN2C(=O)NC3(CCCCC3)C2=O)cc1	none
Cc1ccccc1OCC(=O)NNC(=S)NC(=O)c1ccco1	none
CCOC(=O)C1=CN(Cc2ccco2)S(=O)(=O)NC1CC (stereo not given)	none
O=C(Nc1ccc2ncccc2c1)c1ccccc1Cl	TTR transcr act 11 | HuH7 TTR inh inactive | TTR up confirm inactive
Cc1nn(Cc2ccccc2)c(Cl)c1C(=O)NCCc1ccc(Cl)cc1	none
CCOc1ccc(N(CC(=O)NCCc2ccccc2)C(=O)CCC(=O)Nc2nccs2)cc1	none
O=C(NCC(c1ccco1)N1CCCC1)c1cccc(S(=O)(=O)Nc2ccc(F)cc2)c1 (stereo not given)	none
CCN=C1SC(C(=O)Nc2ccc(Cl)c(Cl)c2)CC(=O)N1CC (stereo not given)	TTR transcr act 20 | HuH7 TTR inh inactive | TTR up confirm inactive
COc1ccc(-n2c(=O)c3c4c(sc3n3c(=S)[nH]nc23)COC(C(C)C)C4)cc1 (stereo not given)	none
CC(=O)c1c(C(C)=O)c(C)n(-c2cccc3cccnc23)c1C	none
CCCCOCCCNC(=O)C[C@@H]1C(=O)N(CCc2ccc(Cl)cc2)C2=CCCCC[C@]21C(=O)OC	none
Cc1ccc(NC(=O)c2ccccn2)c(Br)c1	none
COc1cccc(C(=O)NCCC2=CCCCC2)c1OC	none
COCCNC(=O)C1Cc2c(-c3cccc(NC(C)=O)c3)ccnc2O1 (stereo not given)	none
Cc1ccc(NC(=O)CSC2=NN3CCCC(=O)N=C3S2)c(C)c1	none
Cc1ccc(NCC(=O)N/N=C/c2cccc(Oc3ccccc3)c2)cc1	none
CN1[C@H](Cc2ccccc2)COc2cccc(F)c2S1(=O)=O	none
CCN(CC)S(=O)(=O)c1ccc(NS(=O)(=O)c2ccc(OC)c([N+](=O)[O-])c2)cc1	none
CCCCN(C)C(=O)c1c[nH]c2ccc(S(=O)(=O)N3CCOCC3)cc2c1=O	TTR transcr act 11 | HuH7 TTR inh inactive | TTR up confirm inactive
O=C(O)c1ccccc1Nc1ccc([N+](=O)[O-])cc1C(=O)O	none
O=C1CCCN2N=C(SCC(=O)Nc3ccc([N+](=O)[O-])cc3)SC2=N1	TTR transcr act 32.1 | HuH7 TTR inh inactive | TTR up confirm inactive
CC(=O)O[C@H]1CC[C@]2(C)C3CC[C@]4(C)[C@@H]([C@H](C)/C=C/[C@H](C)C(C)C)CC[C@H]4[C@@]34C=C[C@]2(C1)N(C(=O)c1ccccc1)O4 (stereo not given in full)	none
CC(=O)Nc1cccc(-c2csc(N)n2)c1	TTR transcr act 9.7 | HuH7 TTR inh inactive | TTR up confirm inactive
CCn1nc(C)c(CN2CCCC(C(=O)c3cccc(OC(C)C)c3)C2)c1C (stereo not given)	none
C#CCOCCOCCOCCNc1nc(N2CCN(C(=O)Cn3cc(CCCCN)nn3)CC2)nc(N2CCN(C(=O)[C@H]([C@@H](C)CC)n3cc(CCCN=C(N)N)nn3)CC2)n1	none
COc1ccc(CCNC(=O)CN(c2cc(C)cc(C)c2)S(=O)(=O)c2c(C)noc2C)cc1OC	none
CCCCOc1ccc(C(=O)NC2CCCCN(Cc3ccc(C)cc3)C2=O)cc1 (stereo not given)	none
CCOc1ccc(CCNC(=O)c2c(C)nn(-c3ccccc3)c2Cl)cc1OCC	TTR transcr act 12 | HuH7 TTR inh inactive | TTR up confirm inactive
O=C(NCc1ccccc1)c1cc(=O)c2ccccc2o1	TTR transcr act 26 | HuH7 TTR inh inactive | TTR up confirm inactive
O=C1c2ccccc2NC(c2ccccc2)N1CCCN1CCOCC1 (stereo not given)	none
COc1ccc(-c2nnc(SCc3nc4ccccc4s3)n2C(C)C)cc1	none
O=C(COC(=O)c1ccccn1)NCCc1ccc(Cl)cc1	TTR transcr act 11 | HuH7 TTR inh inactive | TTR up confirm inactive
CC1(Cc2cc(Cl)ccc2C(F)(F)F)C(=O)Nc2ccc(S(=O)(=O)NC3CCCCC3)cc21 (stereo not given)	none
CN(CC(=O)N1CCCCC1)S(=O)(=O)c1ccc(Cl)cc1	none
O=C1Nc2ccccc2C1=O	none
O=C(NCC1CCCO1)c1ccc2c(=O)n(Cc3ccc(Cl)cc3)c(=S)[nH]c2c1 (stereo not given)	none
COc1cc(C(=O)Nc2cccc(-n3cnnn3)c2)cc(OC)c1OC	none
CCOC(=O)c1sc(N)nc1-c1ccccc1	none
COc1ccc(CNCc2cc(Cl)ccc2O)cc1	TTR transcr act 10.2 | HuH7 TTR inh inactive | TTR up confirm inactive
CCCNc1c(NC(=O)c2ccc3c(c2)OCO3)c(=O)oc2ccccc12	none
O=C(O)CCNS(=O)(=O)c1ccccc1	none
O=C1COc2ccccc2C(c2nnnn2Cc2ccccc2)N1Cc1cccs1 (stereo not given)	none
